Compounds without any hit were thinned out: in the full panel of roughly 83,000, 20% have a hit.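 Each cell line was grown in a 96-well plate and treated with one concentration of compound for 48 hours. Values below 10 were considered active.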 A number with no mark means an inactive call. Activity calls are given as the source filed them.
Columns and labels:
Experiment in all cases: NCI-60 one-dose screen, 48 h (100 = growth as untreated, 0 = no growth, -100 = all killed)
NCI-H23 lung = details: 10 µM unless noted
NCI-H226 lung = details: 10 µM unless noted
NCI-H322M lung = details: 10 µM unless noted
HOP-62 NSCLC = details: 10 µM unless noted
HOP-92 NSCLC = details: 10 µM unless noted
NCI-H522 lung = details: 10 µM unless noted
786-0 renal = details: 10 µM unless noted
COLO 205 colon = details: 10 µM unless noted
DU-145 prostate = details: 10 µM unless noted
K-562 leukemia = details: 10 µM unless noted
MALME-3M melanoma = details: 10 µM unless noted
MDA-MB-231 breast = details: 10 µM unless noted
RXF 393 renal = details: 10 µM unless noted
SF-268 CNS = details: 10 µM unless noted
SF-295 CNS = details: 10 µM unless noted
SF-539 CNS = details: 10 µM unless noted
UACC-257 melanoma = details: 10 µM
M14 melanoma = details: 10 µM unless noted
A549/ATCC NSCLC = details: 10 µM unless noted
NCI-H460 lung = details: 10 µM unless noted

Row | Compound | growth (NCI-H23 lung) | growth (NCI-H226 lung) | growth (NCI-H322M lung) [%] | growth (HOP-62 NSCLC) | growth (HOP-92 NSCLC) | growth (NCI-H522 lung) | growth (786-0 renal) | growth (COLO 205 colon) | growth (DU-145 prostate) | growth (K-562 leukemia) | growth (MALME-3M melanoma) | growth (MDA-MB-231 breast) | growth (RXF 393 renal) | growth (SF-268 CNS) | growth (SF-295 CNS) | growth (SF-539 CNS) | growth (UACC-257 melanoma) | growth (M14 melanoma) | growth (A549/ATCC NSCLC) | growth (NCI-H460 lung)
1 | Nc1nc(N)c2c(n1)NC(c1ccc(Cl)cc1)CC(c1ccc(Nc3nc(NCCO)nc(Nc4ccc(Cl)cc4)n3)cc1)=N2 (stereo not given) | 33% | 81.8% | 55.6 | -63.7% (active) | 67.4% | 25.2% | 28% | 67.4% | 0.35% (active) | -25.2% (active) | 68.9% | 53% | 43.6% | 51.4% | 47.5% | 83.4% | 107% | 34.5% | – | –
2 | CN1CCN(Cc2ccc(NC(=O)c3cncc(C#Cc4[nH]nc5ncncc45)c3)cc2C(F)(F)F)CC1 | 57.1% | 55% | 75.1 | 65.7% | -16% (active) | 66.2% | 86.3% | 16.5% | 56.6% | 12.4% | -5.86% (active) | 22.9% | 43.4% | 73.7% | 97% | 43.4% | 86.1% | 15% | 84.3% | –
3 | COc1cc(OC)c(S(N)(=O)=O)cc1C(=O)/C=C/c1ccccc1 | 28.2% | 38.8% | 64.6 | 24.8% | 2.22% (active) | 25.8% | 15.3% | 27.5% | 1.92% (active) | 9.69% (active) | 68.1% | 10.3% | -29.7% (active) | 38.3% | 58.3% | 1.13% (active) | 88.6% | 45.9% | 57.1% | –
4 | C=C(C)C(=O)O[C@H]1C[C@@]2(C)OC(=CC2=O)/C(C)=C\[C@H]2OC(=O)C(=C)[C@H]12 | -2.39% (active) | -1.67% (active) | 79.9 | 58.8% | -22% (active) | -72% (active) | -71.3% (active) | -50.1% (active) | -3.72% (active) | – | 6.62% (active) | -33.3% (active) | -53.7% (active) | 7.51% (active) | 42.1% | -54.6% (active) | -26.3% (active) | -37% (active) | 58.5% | –
5 | Cc1ccc(-c2cc(-c3ccc(N(C)C)cc3)n3c(n2)nc2ccccc23)cc1 | 57.1% | 57% | 103 | 83.1% | 21.7% | 25.4% | 80.8% | 92.5% | 87.2% | 29.2% | 96.1% | 66% | – | 88.7% | 55% | 89.8% | 65.8% | 77.2% | 56.5% | –
6 | O=C(NNc1nc2cc(F)c(F)cc2n2cccc12)c1ncccn1 | 20.3% | 14% | 28.7 | 19.9% | 68.1% | 13.7% | 8.17% (active) | 20.5% | 26.8% | 20.8% | 32.7% | 42.1% | 48.8% | 17.3% | 14.7% | 10.9% | 14.5% | 1.46% (active) | 21.1% | –
7 | Cc1csc(Nc2cccc(Nc3nc(C)cs3)c2)n1 | 58.4% | – | 96.2 | 98.8% | 52.2% | 73.3% | 94.5% | 87.2% | 83.8% | 60.1% | 84.8% | 79.2% | 91% | 85.2% | 66.2% | 83.8% | 89.7% | 86% | 88% | 76.5%
8 | C#C[C@]1(O)CC[C@H]2[C@@H]3CC=C4c5sc(Nc6ccncc6)nc5CC[C@]4(C)[C@H]3CC[C@@]21C | 2.43% (active) | – | 31.7 | -42.3% (active) | 4.3% (active) | -37% (active) | -60.2% (active) | -46.9% (active) | 21% | 2.23% (active) | -71.1% (active) | 21.7% | -62.9% (active) | -15.9% (active) | -70.8% (active) | -61.1% (active) | -44.3% (active) | -49.7% (active) | -14.7% (active) | 4.53% (active)
9 | CCOC(=O)c1nn(-c2ccccc2)c(=O)c2c(N)c(C#N)c(-c3cccs3)cc12 | 69.4% | – | 91.4 | 80.4% | 61.3% | 83.8% | 41.4% | 102% | 88.3% | 87.5% | 88.4% | 76.5% | 59.9% | 85.5% | 64.4% | 57.2% | 93.5% | 94.4% | 87.2% | 92.9%
10 | CCCC(=O)NC(c1cccnc1)c1cc(Cl)c2cccnc2c1O (stereo not given) | 44.7% | – | 47.1 | 32.2% | -5.51% (active) | 16.8% | 50.9% | 30.8% | 62.9% | 19.7% | 79.6% | 45.1% | 80.5% | 42.7% | 10.8% | 38% | 34.9% | 44% | 39.7% | 25.3%
11 | C#C[C@]1(O)CC[C@H]2[C@@H]3CC=C4c5sc(C6CC6)nc5CC[C@]4(C)[C@H]3CC[C@@]21C | 86.4% | – | 84.1 | 100% | 120% | 81.6% | 51.2% | 119% | 92.3% | 35.3% | 107% | 91.3% | 5.22% (active) | 86.5% | 43.7% | 66.4% | 78.9% | 77.9% | 72.5% | 82.2%
12 | CCN1C(=O)N(CC)C2SC(N/N=C/c3cccs3)=NC21 (stereo not given) | 25.8% | – | 46.6 | 32% | -7.41% (active) | -47.9% (active) | 17.9% | -63% (active) | 14.6% | 11.5% | 66.4% | 24.5% | 72.5% | 35.7% | 17.1% | -9.73% (active) | 54.2% | 6.49% (active) | 20.3% | 3.74% (active)
13 | COc1ccc2c(C3=C(c4c[nH]c5ccccc45)C(=O)N(O)C3=O)coc2c1 | 93% | – | 96.8 | 84.7% | 96% | 68.4% | 93.8% | 99.2% | 103% | – | 94.8% | 78.3% | 105% | 101% | 103% | 93.3% | – | 94.4% | 96.6% | 90.3%
14 | O=c1[nH]c2cc(Cl)ccc2n1C1CCN(c2ccc3nnc(Cl)n3n2)CC1 | 91% | – | 87.7 | 95.4% | 103% | 87.2% | 97.3% | 107% | 99.8% | 81.4% | 104% | 95.6% | 83.7% | 92.5% | 87.5% | 91% | 95.9% | 98.1% | 88.3% | 100%
15 | C#C[C@]1(O)CC[C@H]2[C@@H]3CC=C4c5sc(Nc6ccc(OC)nc6)nc5CC[C@]4(C)[C@H]3CC[C@@]21C | 63.1% | – | 85 | 51.7% | 60% | 36% | -27.6% (active) | 49.3% | 24.8% | 6.1% (active) | 55.2% | 64.8% | -15.7% (active) | 45.9% | -29.7% (active) | 13.9% | 89% | 59% | 55.2% | 41.5%

Reference: PubChem BioAssay (NCI)
